As usually defined, the AC50 is the midpoint of the concentration-response curve, whichever way the signal moves.

Several values for one entry are separate records, joined by “and”; a condition that tells them apart may be missing. Equal entries are not always repeated. Inconclusive results are not listed. Activity calls are given as the source filed them. The calls were made as follows: active = hit-call score of the fitted dose curve at least 0.9, where 1 is the maximum; inconclusive = response in the unintended direction; inactive = score below 0.9.

The source of these data is PubChem BioAssay (EPA / NIEHS).

In this test the test system is guinea pig Dopamine Transporter (DAT), gene 100714898. Kind of test: NVS_TR_gDAT: NovaScreen (NVS) Transporter Assay for guinea pig Dopamine Transporter (DAT) (AID 2283369).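 Also: active compounds lower bound radioligand signal relative to DMSO.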 The method, then:
NVS_TR_gDAT is a biochemical, single-readout assay that uses extracted gene-proteins from Guinea pig striatal membranes in a tissue-based cell-free assay. Measurements were taken 2 hours after chemical dosing in a 48-well plate.NVS_TR_gDAT is one of one assay component(s) measured or calculated from the NVS_TR_gDAT assay. It is designed to make measurements of radioligand binding, a form of binding reporter, as detected with scintillation counting signals by Filter-based radiodetection technology.Data from the assay component NVS_TR_gDAT was analyzed into 1 assay endpoint. This assay endpoint, NVS_TR_gDAT, was analyzed in the positive analysis fitting direction relative to DMSO as the negative control and baseline of activity. Using a type of binding reporter, loss-of-signal activity can be used to understand changes in the binding as they relate to the gene Slc6a3. Furthermore, this assay endpoint can be referred to as a primary readout, because the performed assay has only produced 1 assay endpoint. To generalize the intended target to other relatable targets, this assay endpoint is annotated to the transporter intended target family, where the subfamily is neurotransmitter transporter.
Binding assays used specific radioligands (tritiated, iodinated) with non-radioactive competitive displacement ligands in agonist or antagonist protocols (as indicated) and various reference compounds and inhibitors to titrate specific binding to receptors and transporters. Most enzyme assays (CYPs, kinases, phosphatases, proteases, HDACs) used recombinant protein and specific substrates (fluorescence mostly, some colorimetric and radioactive) and inhibitors, followed by a biochemical separation of substrate and product. All assays for the biochemical HTS were initially run in duplicate at a single concentration (10 uM for CYP450 assays and 25 uM for all others). Assay-chemical combinations meeting a pre-defined threshold (e.g., 30% inhibition and other criteria defined below) were then run in singleton concentration-response format with maximum concentration of 20 uM for CYPs and 50 uM for all others. Each assay was run with positive and negative controls, and concurrent controls on every plate. The follow-up (secondary) screen tested active chemical-pairs in concentration series, as well as a few additional assays not tested in the primary screen, some selected negative inactives, and several cases re-run in the concentration series for confirmatory purposes.
Turning to `CC(C)(C)[C@@H](O)[C@@H](Cc1ccc(Cl)cc1)n1cncn1`, the AC50 was 4.16 µM (active).
Same read-out and setting: the same measure for `C=CCOC(Cn1ccnc1)c1ccc(Cl)cc1Cl` (stereo not given): 14.3 µM (active); for `Oc1ccc(C(c2ccc(O)cc2)C(Cl)(Cl)Cl)cc1`: 2 µM (active).
For the compound `CCN(Cc1c(F)cccc1Cl)c1c([N+](=O)[O-])cc(C(F)(F)F)cc1[N+](=O)[O-]`, the compound was called inactive.
The same measure, in the same setting: the same measure for `O=C(c1ccccc1)C1CCCCC1`: “inactive”.
In the case of `N#CSCSc1nc2ccccc2s1`, the half-maximal activity concentration (AC50) was 42.1 µM (active).
For `CCOC(=O)NCCOc1ccc(Oc2ccccc2)cc1`, the concentration at half-maximal activity (AC50) is 8.75 µM (active).
The same measure, in the same setting: the same measure for `CC(C)(c1ccc(O)cc1)c1ccc(O)cc1`: 8.77 µM (active) and 25.4 µM (active) and 11.6 µM (active).
Consider `CC(=O)[C@H]1CC[C@H]2[C@@H]3CCC4=CC(=O)CC[C@]4(C)[C@H]3CC[C@]12C`, for which the call was inactive.
On the same count and under the same terms, with `Cc1nn(C)c(Oc2ccccc2)c1C=NOCc1ccc(C(=O)OC(C)(C)C)cc1` the entry was “inactive”.
